# Results: PubChem BioAssay (Tox21)
# Inconclusive results are not listed. A call without a number means that no potency is given here. Calls of active or inactive are those of the source. Calls come from the whole dose curve.
# Assay: qHTS assay for small molecule agonists of the p53 signaling pathway - cell viability (AID 651633); note: nearly all actives have a fitted effect of over 30% in size
# Details: p53RE-bla HCT-116 viability, ATP luminescence, 16 h; series mostly up to 83.3 µM
# Source text: National Center for Advancing Translational Sciences [NCATS]
# NIH Chemical Genomics Center [NCGC]
# U.S. Environmental Protection Agency [EPA]
# National Institutes of Environmental Health Sciences [NIEHS]
# National Toxicology Program [NTP]
# U.S. Food and Drug Administration [FDA]
# p53, a tumor suppressor protein, is activated following cellular insult, including DNA damage and other cellular stresses. The activation of p53 regulates cell fate by inducing DNA repair, cell cycle arrest, apoptosis, or cellular senescence. The activation of p53, therefore, is a good indicator of DNA damage and other cellular stresses. […] The activation of the reporter gene under culture conditions can be detected by fluorescence intensity. This cell line was used to screen the Tox21 compound library in a 1536-well plate format and to identify agonists that activate the p53 signaling pathway.
# Tox21 Assay Protocol Summary:
# The p53RE-bla cells were dispensed at 4,000 cells/5 ul/well in 1536-well black wall/clear bottom plates using a Multidrop dispenser. After the assay plates were incubated at a 37 C/5% CO2 incubator for 5 hours, 23 nL of compounds dissolved in DMSO, positive controls or DMSO only was transferred to the assay plate by a pin tool. The plates were incubated at 37 C for 16 hours. After 1 uL of LiveBLAzerTM B/G FRET substrate was added using a Flying Reagent Dispenser, the plates were incubated at room temperature for 2 hours, and fluorescence intensity was measured by an Envision plate reader.
# For cell viability readout that measures cytotoxicity, 4 ul/well of CellTiter-Glo reagent was added into the assay plates using a Flying Reagent Dispenser. After 30 min incubation at room temperature, the luminescence intensity in the plates was measured using a ViewLux plate reader.
# Potency is the fitted concentration of half-maximal effect.
row,SMILES,Potency
1,CCNC(=O)NC(=O)/C(C#N)=N/OC,inactive
2,O=S(=O)(c1ccccc1)c1ccccc1,inactive
3,Cc1ccc2c(C)cccc2c1,inactive
4,Nc1ccccc1C(=O)OCCc1ccccc1,inactive
5,O=C(O)COc1cc(Cl)c(Cl)cc1Cl,inactive
6,O=C(NC(=O)c1cc(F)c(F)cc1Cl)Nc1cc(F)ccc1N1CCC(C(=O)O)CC1,inactive
7,C=C(C)C(=O)OCCCCOC(=O)C(=C)C,inactive
8,FC(F)OC(F)(F)C(F)Cl (stereo not given),inactive
9,CC(C)(C)NCC(O)c1ccccc1Cl (stereo not given),inactive
10,CC(Oc1cc(Cl)c(Cl)cc1Cl)C(=O)O (stereo not given),inactive
11,O=CC=O,inactive
12,CCC1(CCC(C)C)C(=O)NC(=O)NC1=O,inactive
13,CCCCCCCCCCCCCCCl,inactive
14,C=CCN1C[C@H](C)N([C@H](c2ccc(C(=O)N(CC)CC)cc2)c2cccc(OC)c2)C[C@H]1C,inactive
15,COc1cc(C[C@@H](C)N)c(OC)cc1Br,inactive
16,CN(C)c1ccc(N=O)cc1,21.8 µM (active)
17,CCC[N+](CCC)(CCC)CCC,inactive
18,O=[N+]([O-])c1cc(Cl)c(Cl)cc1Cl,inactive
19,C[C@@H]1C[C@@H]([C@H](O)CC2CC(=O)NC(=O)C2)C(=O)[C@@H](C)C1,inactive
20,CC(=O)NNc1ccccc1,inactive

row,SMILES,Potency
1,C#C[C@]1(O)CC[C@H]2[C@@H]3CCC4=CC(=O)CCC4=C3C=C[C@@]21CC,inactive
2,CCC(C)Cl (stereo not given),inactive
3,C[C@]12CC[C@H]3[C@@H](CCC4=CC(=O)CC[C@@H]43)[C@@H]1CC[C@@H]2OC(=O)CCc1ccccc1,inactive
4,N#CC1(N=NC2(C#N)CCCCC2)CCCCC1,inactive
5,Cc1ccc(N)c(C)c1,inactive
6,CC(=O)OC(c1ccccc1)C(Cl)(Cl)Cl (stereo not given),inactive
7,CCC1(C2=NCCN2)Cc2ccccc2O1 (stereo not given),inactive
8,Oc1cccc(Cl)c1,inactive
9,CC1(C)[C@H](C(=O)O[C@H](C#N)c2cccc(Oc3ccccc3)c2)[C@@H]1C=C(Br)Br,inactive
10,FC(Cl)(Cl)C(F)(Cl)Cl,inactive
11,CC(C)OC(=O)Cc1ccccc1,inactive
12,CC[N+]1(CCOC(=O)C(O)(c2ccccc2)c2ccccc2)CCCCC1,inactive
13,O=C(O)c1cc(Cl)ccc1Cl,inactive
14,O=C(CCl)CCl,inactive
15,C=CCOCC1CO1 (stereo not given),inactive
16,C=CC(C)(CCC=C(C)C)OC(=O)c1ccccc1N (stereo not given),inactive
17,CCCCCCCCP(=O)(O)O,inactive
18,CN1C[C@H](C(=O)N[C@]2(C)O[C@@]3(O)[C@@H]4CCCN4C(=O)[C@H](Cc4ccccc4)N3C2=O)C=C2c3cccc4[nH]cc(c34)C[C@H]21,inactive
19,CC(C)(C#N)C(C)(C)C#N,inactive
20,OC[P+](CO)(CO)CO,inactive
